Reference: PubChem BioAssay AID623901 (Broad Institute, 2012)
Hit rate of the full screen: of about 340,000 compounds, about 470 (0.14%) were called active. What follows is part of a selection rich in actives, with near analogues and random picks from the rest. A number with no mark means an inactive call.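 Rule for the calls: active = mean activation of 30% or more, with every replicate also reaching 30%; inconclusive = mean activation of 30% or more but some replicate falls short; inactive = the rest.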

Assay: miR-122 suppressors via Renilla sensor increase, primary screen, cell-based, Huh7 psiCHECK-miR122, Renilla luciferase, single point (AID 623901);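 note: 0% = median of neutral control wells and 100% = median of positive control wells; higher luciferase signal means stronger suppression of miR-122 activity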
Settings: 48 h, at 12.5 µM, stronger effect = higher value
For `C[C@@H]1CN([C@@H](C)CO)S(=O)(=O)c2ccc(C#Cc3ccccc3)cc2O[C@@H]1CN(C)C(=O)Nc1ccccc1`, the activation was -3.74%. With `CCCNC(=O)N(C)C[C@@H]1Oc2ncc(C#CC(C)C)cc2C(=O)N([C@H](C)CO)C[C@H]1C` the activation was 10.4%. In the case of `COc1cccc(S(=O)(=O)N(C)C[C@@H]2Oc3cc(C4=CCCCC4)ccc3S(=O)(=O)N([C@H](C)CO)C[C@H]2C)c1`, the activation is reported as 36.2% (active). Work on `O=C1c2ccccc2C2=Nc3ccccc3SC(c3ccccc3F)C12` (configuration not stated) yielded an activation of -162%. `C/C=C/c1ccc2c(c1)O[C@H](CN(C)C(=O)Cc1ccccn1)[C@H](C)CN([C@H](C)CO)S2(=O)=O` gave an activation of -4.41%. In the case of `CCC(=O)Nc1ccc2c(c1)C(=O)N(C)C[C@@H](OC)[C@@H](C)CN(Cc1ccccc1OC)[C@H](C)CO2`, the activation is reported as -2.97%. Work on `CCOc1ccccc1NC(=O)Cn1nnc(C(=O)NCc2cccs2)c1N` yielded an activation of -94.8%. Molecule `CCCN1C[C@@H](C)[C@@H](OC)CN(C)C(=O)c2ccc(NS(C)(=O)=O)cc2OC[C@@H]1C` has an activation of -0.143%. For `C[C@H](O)C#Cc1ccc2c(c1)O[C@H](CN(C)C)[C@@H](C)CN([C@H](C)CO)S2(=O)=O`, the activation was 4.16%. In the case of `Cn1c(NC(=O)c2ccco2)c(-c2ccccc2Cl)c(=O)c2ccccc21`, the activation is reported as 66.3% (active). In the case of `C[C@H]1CN([C@@H](C)CO)S(=O)(=O)c2ccc(C#Cc3ccccc3F)cc2O[C@@H]1CN(C)C(=O)c1ccc2c(c1)OCO2`, the activation is reported as 48% (active). Work on `COCC(=O)Nc1ccc2c(c1)OC[C@H](C)NC[C@@H](C)[C@H](OC)CN(C)C2=O` yielded an activation of -4.6%. Molecule `C[C@@H]1CN([C@@H](C)CO)C(=O)c2cc(-c3cncnc3)cnc2O[C@H]1CN(C)Cc1cncnc1` has an activation of 9.2%. `Cc1c(C)c(C)c(S(=O)(=O)NCCc2ccccn2)c(C)c1C` gave an activation of -107%. With `COc1cccc2sc(N(CCCN(C)C)C(=O)C(c3ccccc3)c3ccccc3)nc12` the activation was 74.2% (active). For `COc1ccc(C#Cc2ccc([C@H]3[C@@H](CO)N4CCCCN(C(=O)Nc5ccccc5)C[C@H]34)cc2)cc1`, the activation was 35.5% (active). With `C[C@H](CO)N1C[C@H](C)[C@@H](CN(C)C(=O)Cc2ccncc2)Oc2ncc(C#CCN(C)C)cc2C1=O` the activation was 3.61%. With `CCCC#Cc1ccc2c(c1)O[C@H](CN(C)C(=O)CC)[C@@H](C)CN([C@H](C)CO)S2(=O)=O` the activation was -45.7%. For `O=C(Nc1cc(F)ccc1F)N1C[C@H]2[C@@H](c3ccccc31)[C@@H](CO)N2C(=O)c1ccccc1`, the activation was -133%. Molecule `C[C@H](O)C#Cc1ccc2c(c1)O[C@@H](CN(C)Cc1cncnc1)[C@H](C)CN([C@H](C)CO)S2(=O)=O` has an activation of 0.702%. `CC(C)C#Cc1ccc2c(c1)O[C@H](CN(C)Cc1ccccn1)[C@H](C)CN([C@H](C)CO)S2(=O)=O` showed an activation of -14.1%. Molecule `C/C=C/c1ccc2c(c1)O[C@@H](CN(C)S(C)(=O)=O)[C@@H](C)CN([C@H](C)CO)S2(=O)=O` has an activation of 3.54%. `C[C@@H]1CN([C@@H](C)CO)C(=O)c2cc(-c3cncnc3)cnc2O[C@@H]1CN(C)Cc1ccncc1` showed an activation of -14.3%. `Cc1ccc(S(=O)(=O)NC2CCCCCC2)cc1` showed an activation of -106%. For `CCc1ccc(-c2cc(C)no2)cc1S(=O)(=O)NCCc1ccc(S(N)(=O)=O)cc1`, the activation was -124%. `CCCC#Cc1cnc2c(c1)C(=O)N([C@H](C)CO)C[C@H](C)[C@@H](CN(C)Cc1ccccc1)O2` showed an activation of 2.96%. With `COc1ccc(C)cc1S(=O)(=O)NC1CCCCC1` the activation was -375%. With `C[C@@H]1CN([C@@H](C)CO)S(=O)(=O)c2ccc(-c3ccncc3)cc2O[C@@H]1CN(C)C(=O)Nc1ccc(F)cc1` the activation was -17.3%. Molecule `Cn1cnc([N+](=O)[O-])c1Sc1ccccc1` has an activation of -217%. `C[C@H](O)C#Cc1ccc2c(c1)O[C@@H](CN(C)Cc1cccnc1)[C@H](C)CN([C@H](C)CO)S2(=O)=O` gave an activation of 0.774%. `CCCN(C)C[C@H]1Oc2ncc(-c3ccccc3OC)cc2C(=O)N([C@H](C)CO)C[C@H]1C` showed an activation of -2.24%. `C[C@H](CO)N1C[C@H](C)[C@@H](CN(C)C(=O)C2CC2)Oc2cc(C#CC3CC3)ccc2S1(=O)=O` gave an activation of -21%. For `Cc1cccc(-n2ncc(Cl)c(Cl)c2=O)c1`, the activation was 69.6% (active). `C[C@H](CO)N1C[C@H](C)[C@@H](CN(C)C(=O)Cc2cccnc2)Oc2ncc(-c3ccncc3)cc2C1=O` gave an activation of -1.97%. For `C[C@@H]1CN([C@H](C)CO)S(=O)(=O)c2ccc(C#CC3(O)CCCC3)cc2O[C@@H]1CN(C)C(=O)c1cccnc1`, the activation was 44% (active). `Cc1ccccc1-c1cnc2c(c1)C(=O)N([C@H](C)CO)C[C@H](C)[C@@H](CN(C)C(=O)c1ccccc1)O2` showed an activation of 2.61%. Molecule `CCCNC(=O)N(C)C[C@H]1Oc2ncc(C#C[C@@H](C)O)cc2C(=O)N([C@@H](C)CO)C[C@@H]1C` has an activation of 7.15%. With `CO[C@H]1CN(C)C(=O)c2ccc(NC(=O)Nc3ccc(F)cc3)cc2OC[C@@H](C)NC[C@H]1C` the activation was -0.877%. In the case of `O=C(Nc1ccc(F)cc1)N1CCCCN2[C@H](CO)[C@H](c3ccc(C#Cc4ccccc4)cc3)[C@H]2C1`, the activation is reported as 34.6% (active). With `COCC#Cc1cnc2c(c1)C(=O)N([C@@H](C)CO)C[C@@H](C)[C@@H](CN(C)C(=O)Nc1ccccc1OC)O2` the activation was 1.08%. In the case of `C[C@@H]1CN([C@H](C)CO)C(=O)c2cc(-c3cccc(C(=O)N(C)C)c3)cnc2O[C@H]1CN(C)S(=O)(=O)c1ccc(F)cc1`, the activation is reported as -4.18%. For `C[C@@H]1CN([C@@H](C)CO)S(=O)(=O)c2ccc(-c3ccc(C(=O)N(C)C)cc3)cc2O[C@@H]1CN(C)C(=O)Cc1ccccn1`, the activation was -3.98%. For `COc1ccc(-c2cc(NC(C)=O)c3ncc(-c4cc(OC)c(OC)c(OC)c4)n3c2)cn1`, the activation was -107%. With `O=C(CC(O)(C(F)(F)F)C(F)(F)F)Nc1ccc(Cl)c(Cl)c1` the activation was 63% (active). For `O=C(CN1CCOCC1)Nc1cc(Cl)ccc1Cl`, the activation was -101%. Molecule `O=C(CCc1ccc(S(=O)(=O)NC2CCCCC2)cc1)NCc1ccccc1` has an activation of -101%. `C[C@H](CO)N1C[C@H](C)[C@H](CN(C)S(=O)(=O)c2ccccc2)Oc2ncc(-c3cccc(C(F)(F)F)c3)cc2C1=O` gave an activation of 11.3%. Molecule `COc1ccc(CNS(=O)(=O)c2cc(-c3cc(C)no3)ccc2C(C)C)cc1` has an activation of -200%. `CNC[C@@H]1Oc2cc(-c3ccccc3OC)ccc2S(=O)(=O)N([C@H](C)CO)C[C@H]1C` showed an activation of -5.6%. In the case of `CCOc1ccccc1N1CCN(C(=O)c2ccc3[nH]c(C)c(C)c3c2)CC1`, the activation is reported as -100%. With `CCOC(=O)c1c(C)[nH]c(C)c1S(=O)(=O)NCCCc1ccco1` the activation was -128%. Molecule `COCC#Cc1cnc2c(c1)C(=O)N([C@@H](C)CO)C[C@@H](C)[C@@H](CN(C)S(=O)(=O)c1cccc(OC)c1)O2` has an activation of -3.48%. In the case of `CO[C@@H]1CN(C)C(=O)c2cc(NC(=O)C3CCOCC3)ccc2OC[C@H](C)N(C)C[C@H]1C`, the activation is reported as 0.196%. For `C[C@@H]1CN([C@@H](C)CO)S(=O)(=O)c2ccc(C#Cc3ccc(F)cc3)cc2O[C@H]1CN(C)S(C)(=O)=O`, the activation was 0.672%. In the case of `CCCC#Cc1ccc2c(c1)O[C@@H](CN(C)C(=O)CC)[C@@H](C)CN([C@H](C)CO)S2(=O)=O`, the activation is reported as -16.6%. Work on `COc1ccccc1-c1ccc2c(c1)O[C@@H](CN(C)C(=O)Nc1ccccc1)[C@H](C)CN([C@@H](C)CO)S2(=O)=O` yielded an activation of -1.07%. Molecule `COc1ccccc1-c1ccc2c(c1)O[C@H](CN(C)S(=O)(=O)c1ccc(C)cc1)[C@@H](C)CN([C@H](C)CO)S2(=O)=O` has an activation of 2.3%. Molecule `C[C@H]1CN([C@@H](C)CO)S(=O)(=O)c2ccc(Br)cc2O[C@H]1CN(C)Cc1ccccn1` has an activation of 4.93%. In the case of `C[C@H](CO)N1C[C@H](C)[C@H](CN(C)C(=O)Nc2cccc3ccccc23)Oc2ncc(C#Cc3ccccc3)cc2C1=O`, the activation is reported as 8.08%. For `C[C@H](CO)N1C[C@H](C)[C@H](CN(C)C(=O)Nc2ccc3c(c2)OCO3)Oc2ncc(C#Cc3cccc(F)c3)cc2C1=O`, the activation was 5.6%. With `Cc1ccc(S(=O)(=O)Nc2ccc3c(c2)CC(=O)N([C@@H](C)CO)C[C@H](C)[C@H](CN(C)Cc2ccc(C(=O)Nc4ccccc4N)cc2)O3)cc1` the activation was -252%. Work on `C[C@H](CO)N1C[C@H](C)[C@@H](CN(C)C(=O)C2CC2)Oc2ncc(C#CC(C)(C)O)cc2C1=O` yielded an activation of 1.07%. Molecule `COc1ccc(S(=O)(=O)Nc2ccc(F)cc2)c(C)c1C` has an activation of -231%. `CCOC(=O)c1c(S(=O)(=O)Nc2cccc(Cl)c2)c(C)n(C)c1C` showed an activation of -92%. For `CNC(=O)C[C@@H]1CC[C@H]2[C@H](COc3ccc(NC(=O)c4cccc(OC)c4)cc3C(=O)N2C)O1`, the activation was 50% (active). `C[C@@H]1CN([C@@H](C)CO)C(=O)c2cc(C#Cc3ccccc3)cnc2O[C@H]1CN(C)C(=O)c1ccccn1` gave an activation of 5.71%. Work on `C[C@H](CO)N1C[C@H](C)[C@H](CN(C)Cc2ccncc2)Oc2ncc(C#Cc3cccc(F)c3)cc2C1=O` yielded an activation of -2.31%.
